A selection: hits, their analogues and other compounds. The true share with any hit is near 2.2%.
Abeta rescue: qHTS for compounds that reverse cellular toxicity of Amyloid beta (A-beta) peptide in yeast: Primary Screen | yeast expressing A-beta42, growth rescue, OD600, 48 h; response scale: 0% DMSO, 100% iron-clioquinol control | Potency, µM (highest dose often 46.1 µM), most hits filed as activators | actives 0.063% (n = 410,000) | AID 1347071, 2019; also: nearly all actives have a fitted effect of over 55% in size
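Yeast A-beta toxicity model in growth medium with pinned compounds, 48 h at 30 C; growth read as absorbance at 600 nm. Normalized to FeCl3/clioquinol equimolar mix (positive) and DMSO (negative).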
FUS suppressor: qHTS for Suppressors of FUS Proteinopathy: Primary screen using FUS-linked yeast assay | AID 1347120, 2019 | Potency, µM (top dose mostly 76.6 µM), usual class: activators | S. cerevisiae FUS-expressing, growth rescue, OD600, 24 h | actives 0.24% (n = 390,000);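 also: plate controls were DMSO vehicle for no effect and reference control for full effect; nearly all actives have a fitted effect of over 55% in size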
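Steps: raffinose overnight preculture; dilution to OD 0.005 in 2% galactose minimal medium; compound addition (concentration series); 24hr at 30C, 99% humidity; absorbance read at 600 nm.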
Mito fusion yeast: qHTS Assay for Small Molecule Inhibitors of Mitochondrial Division or Activators of Mitochondrial Fusion. S. cerevisiae fusion-defective mutant growth rescue, CellTiterGlo 48 h. Potency, µM (doses to about 46.1 µM), for inactives: at the top dose growth rescue (activation), actives largely listed as activators. actives 0.23% (n = 320,000); also: % of control where 0% means no effect; nearly all actives have a fitted effect of over 45% in size
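S. cerevisiae fusion-defective temperature-sensitive mutants (e.g. fzo1-1, mgm1-5) grown 48 h at 37C in YPEG (ethanol/glycerol non-fermentable) medium with 23 nl compound per well; growth rescue read as CellTiterGlo luminescence.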
aSyn yeast inh: qHTS of alpha-syn Inhibitors; Yeast expressing alpha-synuclein, growth rescue, BacTiter-Glo, 24 h; actives 0.14% (n = 370,000); Potency, µM (titrated, usually from 46.1 µM), for inactives: at the top dose growth rescue (activation), most hits filed as activators; also: % of control where 0% means no effect; nearly all actives have a fitted effect of over 65% in size
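Galactose-induced alpha-syn yeast (OD600=0.02, raffinose-pregrown) + pinned cpd, 24 hr, 30 deg C; growth by BacTiter-Glo luminescence. Growth restoration scores as activation.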
TDP-43 yeast inh: qHTS of TDP-43 Inhibitors. TDP-43 expressing yeast growth rescue, BacTiter-Glo, 24 h. actives 1.8% (n = 410,000). Potency, µM (series often up to 46.1 µM), for the others: at the top dose growth rescue (activation), most hits filed as activators. AID 652104, 2013; also: % of control where 0% means no effect; nearly all actives have a fitted effect of over 50% in size
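Growth rescue of TDP-43-toxic yeast measured as ATP luminescence (BacTiter-Glo). Cells grown to mid-log in raffinose, induced in galactose at OD600=0.02, exposed to compound 24 hr at 30 deg C.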
Active calls of the source: *; i = inactive; ? = inconclusive; / = not tested or not shown; ! = repeats disagree; [ ] = dose if it differs, or a comment. Calls follow the shape of the dose curve; as a rule, active = well fitted curve in the direction sought with a large enough effect; inconclusive = small, poorly fitted or top-dose-only effect, or another doubt; inactive = no such curve, though single readings can be large; an effect the other way counts as inactive or inconclusive. Potency is read from the fitted curve at half-maximal effect.

SMILES	Abeta rescue	FUS suppressor	Mito fusion yeast	aSyn yeast inh	TDP-43 yeast inh
Cc1ccccc1-n1c(-c2csc(C)c2C)n[nH]c1=S	4.47µM*	i	-2.1%	15.1%	?
CCn1c(SCc2ccc(C)cc2)nnc1-c1cnccn1	i	i	3.3%	1.7%	11.2µM*
N#CC(c1ccc([N+](=O)[O-])cc1)C(CC(=O)c1ccccc1)c1ccccc1 (stereo not drawn)	i	i	/	1.0%	-11.7%
COc1ccccc1Nc1nc2ccccc2n2cnnc12	i	i	7.6%	1.5%	?
CCOC(=O)C1=C[C@@H](C(C)(C)C)N(S(=O)(=O)c2ccc(C)cc2)[C@H]1c1ccccc1	i	i	/	-20.7%	-0.3%
Cc1nn(C)cc1CN(C)C(=O)CC12CC3CC(CC(C3)C1)C2	i	/	9.9%	-1.2%	22.4µM*
Cc1ccc(OCCn2cnc3cc([N+](=O)[O-])ccc3c2=O)cc1	i	i	7.5%	7.4%	10µM*
Cc1ccccc1S(=O)(=O)NC(=O)C1(C)CCN1C(=O)C1(c2ccc(Cl)cc2)CCC1 (stereo not drawn)	i	?	/	-22.6%	25.1µM*
O=[N+]([O-])c1ccc(/C=[N+](\[O-])CCO)o1	i	i	-32.9%	22.5%	11.2µM*
Clc1ccc2nnnc(-c3ccccc3)c2c1	i	i	24.7%	14.1%	3.16µM*
CCn1cc(C(=O)OCC(=O)c2cc(C)n(-c3ccccc3)c2C)c(=O)c2ccc(C)nc21	i	i	12.6%	1.9%	27.5%
Cc1ccc(C)c(N2CCN(c3nc4c(S(=O)(=O)c5ccccc5)nnn4c4ccc(Cl)cc34)CC2)c1	i	i	/	/	7.3%
O=c1[nH]/c(=C/c2ccc3c(c2)OCO3)c(=O)[nH]/c1=C\c1ccc2c(c1)OCO2	/	/	/	-3.2%	/
Cc1sc2nc(C3CC3)nc(SCC(=O)N3CCc4ccccc4C3)c2c1C	i	/	12.6µM*	10.6%	?
O=C1CC2(CCN(S(=O)(=O)c3ccccc3)CC2)Oc2ccccc21	i	i	15.2%	15.4%	20µM*
COc1ccc(-n2c(SCC(=O)Nc3ccc(S(=O)(=O)Nc4nccs4)cc3)nnc2-c2ccccc2)cc1	/	10µM*	/	/	/
Cc1c(NC(=S)NC(=O)C(C)(C)C)cccc1[N+](=O)[O-]	i	i	-1.2%	1.1%	14.1µM*
COc1cc(OC)c(NC(=O)c2sc3nc4n(c(=O)c3c2C)CCCC4)cc1Cl	i	i	/	/	?
COc1ccccc1N1CCN(C(=O)C2CCN(S(=O)(=O)c3cccs3)CC2)CC1	i	i	/	/	-12.4%
O=C(N/N=C/c1cc(Br)cc(Cl)c1O)c1ccc2c(c1)OCO2	i	i	/	5.62µM*	6.31µM*
Cc1cccc(C(=O)NC2CCCc3ccccc32)c1 (stereo not drawn)	/	/	3.0%	/	/
CCOC(=O)C1CCCN(C2CC(=O)N(c3ccc(N4C(=O)CC(N5CCCC(C(=O)OCC)C5)C4=O)cc3)C2=O)C1 (stereo not drawn)	i	i	-6.8%	5.7%	8.0%
CCCCC1CCC(C(=O)N2CC(=O)Nc3ccc(F)cc3C2c2ccc(F)cc2)CC1 (stereo not drawn)	?	?	/	/	17.4%
O=C(CCNC(=O)c1ccccc1Cl)Nc1ccc(Cl)c(C(F)(F)F)c1	i	i	35.5µM*	-5.7%	-5.0%
COc1cc(/C=C/C(=O)OCC(=O)NCCCc2ccccc2)cc(OC)c1OC	i	i	/	2.6%	12.3%
SMILES	Abeta rescue	FUS suppressor	Mito fusion yeast	aSyn yeast inh	TDP-43 yeast inh
COc1cc(NC(=O)c2cc(-c3cc(F)ccc3OC(C)C)n[nH]2)cc(OC)c1OC	i	i	/	6.4%	0.0%
O=C(c1ccc(-c2ccccc2Cl)o1)N1CCN(c2ccccc2O)CC1	i	i	17.8µM*	?	22.4µM*
Cc1c(C(=O)NCc2ccc(Cl)cc2)sc2nc3n(c(=O)c12)CCCCC3	i	i	/	/	?
CC(=O)N1CCN(c2ccc(NC(=O)C(C)Oc3ccc(Cl)cc3Cl)cc2)CC1 (stereo not drawn)	i	?	8.9%	3.0%	11.2µM*
COC(=O)c1ccc(/C=C/C(=O)c2ccc(OC)cc2)cc1	i	i	0.3%	1.4%	-4.8%
CCn1cc2nc(SCc3cccc(OC)c3)n(Cc3ccc(Cl)cc3)c(=O)c2n1	i	?	/	/	5.3%
Cc1ccc(C(=O)c2cn(Cc3cccc(F)c3)c3nc(C)ccc3c2=O)cc1	i	i	/	/	14.1µM*
Cc1cccc(NC(=S)NCCc2ccccc2)c1C	i	i	0.3%	-2.3%	17.8µM*
CCOc1ccc(C2C(C(=O)c3ccc(C)o3)=C(O)C(=O)N2Cc2cccnc2)cc1 (stereo not drawn)	i	?	-1.6%	-7.2%	-23.6%
O=C1[C@@H](C2CC2)[C@@H]2c3ccccc3C=NN2[C@@H]2c3ccccc3C=NN12	/	i	/	/	/
Cc1ncoc1C(=O)N1CCCC(C(=O)c2ccc(-c3ccccc3)c(F)c2)C1 (stereo not drawn)	i	?	1.3%	-39.9%	22.4µM*
O=C(CC1SC(=O)N(c2ccccc2)C1=O)Nc1ccccc1 (stereo not drawn)	i	?	-9.4%	-3.8%	-5.8%
CCCCCCOc1ccc(/C=C/C(=O)Nc2sc3c(c2C(=O)OC)CCC3)cc1OC	i	i	/	/	17.8µM*
CCN1C(=O)C(CC(=O)Nc2ccccc2Cl)N(NC(=O)c2cccc(F)c2)C1=S (stereo not drawn)	i	/	-8.3%	15.0%	6.31µM*
COc1cc2cc(CNc3ccccc3)c(=O)n(CC(=O)Nc3ccc(C)c(Cl)c3)c2cc1OC	i	i	/	9.7%	-3.5%
CCOc1cc(/C=C/c2ccc3cccc([N+](=O)[O-])c3n2)ccc1OCC(=O)N(C)C	i	i	8.8%	0.6%	-9.9%
Cc1cccc(N2CCN(C(=O)c3cccc(N4CCCC4=O)c3)CC2)c1C	i	i	?	4.8%	12.6µM*
O=C(c1noc2c1CCCCC2)N1CCN(c2ccc(Cl)cc2)CC1	i	i	/	/	11.0%
Fc1ccc(-c2nc3ccc(Br)cn3c2Cc2ccccc2)cc1	i	i	/	17.5%	35.5µM*
Cc1ccc(CC(=O)N(Cc2nc(-c3ccc(C)cc3)no2)C(C)C)cc1	i	i	/	/	25.1µM*
Cc1ccc(C(=O)O/N=C(\c2ccccc2)c2cccnc2)cc1	i	i	-0.6%	-6.3%	17.8µM*
Cc1nc2ccc(NS(=O)(=O)c3ccc(F)cc3F)cc2s1	i	/	9.7%	20.1%	12.6µM*
Cc1ccc(C(=O)n2c(N)nc3ccccc32)cc1	i	i	3.0%	-26.2%	-8.0%[0.397 µM]
NC(=O)COc1ccccc1C(=O)Nc1ccccc1	/	/	/	4.3%	/
COc1ccc2c(c1)c(C(C)=O)c(C)n2CCc1ccc(OC)c(OC)c1	i	i	-6.1%	1.9%	20µM*

Compound activity: PubChem BioAssay, National Center for Advancing Translational Sciences (NCATS)
